Results on 21 molecules are retold here after PubChem BioAssay.

What is called inhibition is the drop in the measured response relative to a control, in per cent.

A number with no mark means an inactive call. For some of these results: Results with a measured potency or affinity are listed apart. The source made the active and inactive calls.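 The calls were made as follows, unless noted: active = compound raises insulin release from rat beta cells at 5 mM glucose, no numeric limit stated; inactive = the rest.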

Experiment [1] is described as follows: stimulators of insulin release from INS-1E, primary screen, cell-based, 5 mM glucose, NPC library (AID 1117329). The conditions noted are these: rat INS-1E insulin secretion, at 10 µM, stronger effect = higher value.
Experiment [2] in a line: growth inhibition of GSK3B-pretreated HCT116 cells – cell-based, CellTiter-Glo, 0.2 to 20 µM (AID 1117336;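 active = compounds lowering colon cancer cell viability after pretreatment blocking the GSK3B kinase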). The conditions noted are these: HCT116 viability after GSK3B inhibitor, at 20 µM, stronger effect = higher value. A general note: Cellular ATP, detected with luciferase, serves as a proxy for viable cell number.
Experiment [3] is described as follows: inhibition of endothelial tube formation, primary screen, imaging, VEGF stimulated, CD31 staining, tube area, NPC library (AID 1117340;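 active = compound that reduces growth-factor-driven endothelial tube area in a mixed cell culture, no cutoff stated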). The conditions noted are these: VEGF-stimulated ADSC/ECFC co-culture, at 10 µM, stronger effect = higher value.
Experiment [4] can be described thus: GLP1 release stimulators, primary, NCI-H716, NPC library (AID 1117341;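 active = compound raises GLP1 secretion from the human gut endocrine cells, with no numeric limit stated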). The conditions noted are these: NCI-H716 cells, at 10 µM, stronger effect = higher value.
A short description of experiment [5]: HCT116 colon cancer cell growth inhibition, primary screen, CellTiter-Glo luminescence, NPC library (AID 1117342;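 active = compounds that lower survival of HCT116 colon cancer cells in the luminescence readout, no numeric limit stated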). The conditions noted are these: at 20 µM (top of the series).
A short description of experiment [6]: reduced SW480 viability measured with CellTiter-Glo, NPC library, primary (AID 1117343;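 active = compounds that lower viability of the colon cancer cells in the luminescence readout, with no numeric limit stated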). The conditions noted are these: CellTiter-Glo luminescence; at 20 µM (top of the series).
The nature of experiment [7]: NPC library primary testing for decreased DLD-1 cell viability via CellTiter-Glo (AID 1117346;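 active = compounds that lower survival of DLD-1 colon cancer cells in the luminescence readout, no cutoff given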). The conditions noted are these: DLD-1 viability, CellTiter-Glo luminescence; at 20 µM (top of the series).
Experiment [8] has as its target 6-phosphogluconate dehydrogenase, decarboxylating (Homo sapiens) (UniProt P52209). Kind of experiment: inhibition of human phosphogluconate dehydrogenase – biochemical, recombinant enzyme, NADPH absorbance, primary screen (AID 1159550;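 active = at least 20% inhibition of 6-phosphogluconate dehydrogenase activity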). The conditions noted are these: recombinant 6PGD, NADPH absorbance 341 nm; at 10 µM; stronger effect = higher value.
Experiment [9] concerns the target Calcium-dependent protein kinase 1 (Plasmodium falciparum (isolate 3D7)) (UniProt P62344). Kind of experiment: PfCDPK1 kinase inhibitors, biochemical, TCAMS library (AID 1159585; cut-off not given, nearly all actives have IC50 up to about 0.98 µM;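 also: inhibitors leave more ATP so luminescence rises with inhibition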). The conditions noted are these: recombinant PfCDPK1, Kinase-Glo ATP depletion luminescence. (Kinase-Glo measures the ATP left after a reaction by luminescence.)
Experiment [10] concerns the target Plasmodium falciparum protein kinase 6 (PK6, PF3D7_1337100) (UniProt Q8IDW1). As to the kind of experiment: PfPK6 kinase inhibitors, biochemical, TCAMS library (AID 1159586; call rule not given here). The conditions noted are these: recombinant PfPK6, Kinase-Glo ATP depletion luminescence.

Chain of 6-phosphogluconate dehydrogenase, decarboxylating (Homo sapiens) (P52209 whole entry, looked up): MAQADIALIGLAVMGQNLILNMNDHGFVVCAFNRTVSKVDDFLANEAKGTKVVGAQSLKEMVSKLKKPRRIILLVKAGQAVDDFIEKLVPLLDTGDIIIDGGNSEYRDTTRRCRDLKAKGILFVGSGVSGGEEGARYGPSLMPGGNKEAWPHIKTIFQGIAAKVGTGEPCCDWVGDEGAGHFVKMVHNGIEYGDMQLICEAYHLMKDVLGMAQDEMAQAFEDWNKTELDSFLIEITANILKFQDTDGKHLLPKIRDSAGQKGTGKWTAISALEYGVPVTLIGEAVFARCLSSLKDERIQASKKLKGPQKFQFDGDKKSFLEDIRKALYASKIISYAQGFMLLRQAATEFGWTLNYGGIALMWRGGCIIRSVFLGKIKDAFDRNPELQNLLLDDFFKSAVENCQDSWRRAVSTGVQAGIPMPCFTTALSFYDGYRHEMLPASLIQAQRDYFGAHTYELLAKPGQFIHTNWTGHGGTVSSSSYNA
Chain of Calcium-dependent protein kinase 1 (Plasmodium falciparum (isolate 3D7)) (P62344 whole entry, looked up): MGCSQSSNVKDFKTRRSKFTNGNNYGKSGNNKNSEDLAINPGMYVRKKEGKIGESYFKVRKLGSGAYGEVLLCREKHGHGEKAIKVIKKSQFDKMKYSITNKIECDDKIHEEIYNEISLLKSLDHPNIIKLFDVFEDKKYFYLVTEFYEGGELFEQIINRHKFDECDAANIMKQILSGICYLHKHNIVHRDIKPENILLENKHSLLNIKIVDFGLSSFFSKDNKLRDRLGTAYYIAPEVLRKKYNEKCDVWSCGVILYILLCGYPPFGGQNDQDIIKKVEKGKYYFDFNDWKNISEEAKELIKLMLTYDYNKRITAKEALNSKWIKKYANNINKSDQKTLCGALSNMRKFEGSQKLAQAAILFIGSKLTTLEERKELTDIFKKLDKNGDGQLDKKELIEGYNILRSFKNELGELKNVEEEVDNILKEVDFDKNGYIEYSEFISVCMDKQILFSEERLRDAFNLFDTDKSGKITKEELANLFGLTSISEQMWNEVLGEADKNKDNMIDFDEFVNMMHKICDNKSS
Chain of Plasmodium falciparum protein kinase 6 (PK6, PF3D7_1337100) (Q8IDW1 1-305): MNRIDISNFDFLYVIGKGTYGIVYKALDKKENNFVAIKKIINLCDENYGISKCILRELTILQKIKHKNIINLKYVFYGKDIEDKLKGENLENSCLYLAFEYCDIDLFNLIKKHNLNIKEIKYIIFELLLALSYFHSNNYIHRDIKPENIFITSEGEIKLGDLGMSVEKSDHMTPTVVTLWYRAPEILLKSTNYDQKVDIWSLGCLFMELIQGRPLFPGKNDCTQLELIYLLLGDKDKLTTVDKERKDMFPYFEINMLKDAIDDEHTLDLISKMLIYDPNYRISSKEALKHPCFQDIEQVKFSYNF

For `CC(C)NC[C@@H](O)COc1cccc2ccccc12`, the insulin secretion stimulation in experiment [1] was 15.3%. Besides, the viability decrease in [2] is 6.9%. Besides, the tube area decrease in experiment [3] was 5.1%. The GLP1 secretion stimulation in [4] is 3.3%. Besides, the inhibition of viability in experiment [5] is 0.8%. Besides, the viability decrease (inhibition) in [6] was 54.8% (active); in experiment [7], 13.7%. In experiment [8], the inhibition was 5.64%.
Take `CN(C)C(=O)Nc1ccc(Cl)c(Cl)c1`: the insulin secretion stimulation in experiment [1] was -2.3%. Besides, in experiment [2], the viability decrease is -3.75%. The tube area decrease in [3] was -17.1%. Also, the GLP1 secretion stimulation in experiment [4] was -0.7%. Moreover, in experiment [5], the inhibition of viability was -2.8%. For the same molecule, the viability decrease (inhibition) is 11.2% in experiment [6] and 13.6% in [7]. The inhibition in experiment [8] is -8.44%.
As to `CCOc1ccc2nc3cc(N)ccc3c(N)c2c1`, the insulin secretion stimulation in experiment [1] was 3.5%. Further, the viability decrease in experiment [2] is 81.2% (active). For the same molecule, the tube area decrease in experiment [3] was 73.3% (active). Besides, the GLP1 secretion stimulation in experiment [4] was 8.6%. Also, the inhibition of viability in [5] was 70.6% (active). In addition, the values for the viability decrease (inhibition) in experiment [6] and in experiment [7] were 121% (active) and 47.2%, respectively. Moreover, the result in experiment [9] and in experiment [10] was inactive.
In the case of `CCN(CCCc1ccccc1)CCCc1ccccc1`, in experiment [1], the insulin secretion stimulation was 7.3%. Besides, the viability decrease in experiment [2] is -119%. In addition, the tube area decrease in experiment [3] is 5.4%. For the same molecule, in experiment [4], the GLP1 secretion stimulation was 2.7%. Besides, the inhibition of viability in experiment [5] is 41.4%. Also, the viability decrease (inhibition) in [6] is 44%; in [7] it was 60.1% (active). For the same molecule, the inhibition in experiment [8] was 7.45%.
As for `CCN(CC)CCNC(=O)COc1ccc(OC)cc1`, in [1], the insulin secretion stimulation is 1.8%. Moreover, the viability decrease in [2] was -5.3%. Further, the tube area decrease in experiment [3] is -8.1%. Further, the GLP1 secretion stimulation in experiment [4] is 2.1%. In addition, the inhibition of viability in experiment [5] is -18.7%. The viability decrease (inhibition) in experiment [6] is 22.1%; in [7], -6.15%. Further, the inhibition in [8] was -14.6%.
As for `NCCCC(=O)O`, in experiment [1], the insulin secretion stimulation is -0.7%. Moreover, the viability decrease in experiment [2] is 3.2%. The tube area decrease in experiment [3] was 12%. The GLP1 secretion stimulation in experiment [4] is 1.6%. For the same molecule, the inhibition of viability in [5] is 1.3%. Also, the viability decrease (inhibition) in experiment [6] is 10.4%; in [7], 0.95%. Further, the inhibition in experiment [8] was 15.9%.
In the case of `CCN(CC)Cc1cc(Nc2ccnc3cc(Cl)ccc23)ccc1O`, in experiment [1], the insulin secretion stimulation is 9.6%. In experiment [2], the viability decrease was 82% (active). Also, in [3], the tube area decrease was 39.9%. In addition, the GLP1 secretion stimulation in experiment [4] is -1.3%. In experiment [5], the inhibition of viability was 83.2% (active). For the same molecule, the figures for the viability decrease (inhibition) in experiment [6] and in experiment [7] were 87.3% (active) and 44.8%, respectively. Besides, the outcome in experiment [9] and in experiment [10] was inactive.
For `Cc1ccnc(NS(=O)(=O)c2ccc(N)cc2)n1`, in experiment [1], the insulin secretion stimulation is -0.3%. Moreover, the viability decrease in experiment [2] is 9.35%. The tube area decrease in experiment [3] is -12.6%. In addition, the GLP1 secretion stimulation in [4] is 2.1%. Besides, the inhibition of viability in experiment [5] is 2.4%. Also, the viability decrease (inhibition) in experiment [6] is 31.8%; in experiment [7], 7.5%. Also, the inhibition in experiment [8] was 2.58%.
Turning to `NC/C=C/C(=O)O`, the insulin secretion stimulation in experiment [1] was 1.5%. The viability decrease in [2] is -42.3%. For the same molecule, the tube area decrease in experiment [3] was -0.5%. Also, the GLP1 secretion stimulation in experiment [4] is -2.6%. Besides, the inhibition of viability in experiment [5] is 3.67%. In addition, the viability decrease (inhibition) was 11.1% in [6] and -6.3% in experiment [7]. Further, in experiment [8], the inhibition is 0.304%.
On to `CC(=O)Nc1ccc(S(=O)(=O)Nc2ccc([N+](=O)[O-])cc2)cc1`, for which, in experiment [1], the insulin secretion stimulation is -0.2%. Further, in experiment [2], the viability decrease was 9.9%. For the same molecule, the tube area decrease in experiment [3] was 18.2%. For the same molecule, the GLP1 secretion stimulation in experiment [4] was 3.6%. Moreover, the inhibition of viability in experiment [5] is -1.57%. The viability decrease (inhibition) in [6] is 11.5%; in [7], -3.8%. Further, the inhibition in [8] is 0.544%.
On to `CCCCCCCCCCCCCCCCOP(=O)([O-])OCC[N+](C)(C)C`, for which, in experiment [1], the insulin secretion stimulation is 0%. For the same molecule, the viability decrease in [2] is 100% (active). Further, in experiment [3], the tube area decrease was 12.2%. In addition, the GLP1 secretion stimulation in experiment [4] was 2.7%. The inhibition of viability in [5] is 100% (active). In addition, the viability decrease (inhibition) is 120% (active) in experiment [6] and 103% (active) in [7]. Further, the inhibition in experiment [8] was 17%.
On to `OC[C@H]1O[C@@H](O[C@@H]2[C@@H](CO)O[C@](O)(CO)[C@H]2O)[C@H](O)[C@@H](O)[C@H]1O`, for which the insulin secretion stimulation in experiment [1] was 0.5%. Also, in experiment [2], the viability decrease was -11.1%. For the same molecule, in experiment [3], the tube area decrease was -2.5%. In experiment [4], the GLP1 secretion stimulation was 0.8%. The inhibition of viability in experiment [5] was 10%. For the same molecule, the viability decrease (inhibition) is 86.9% (active) in experiment [6] and -4.2% in experiment [7]. For the same molecule, in [8], the inhibition was 0.0837%.
For `C[C@](N)(Cc1ccc(O)c(O)c1)C(=O)O`, in experiment [1], the insulin secretion stimulation was 1.8%. Further, in experiment [2], the viability decrease is 17.5%. The tube area decrease in [3] is 1.4%. Moreover, in [4], the GLP1 secretion stimulation was 0.4%. Also, the inhibition of viability in [5] is 5.03%. Moreover, the viability decrease (inhibition) in [6] is -10%; in experiment [7], 0.1%. For the same molecule, the inhibition in [8] was -6.99%.
As for `COc1cc(OC)cc(OC)c1`, the insulin secretion stimulation in experiment [1] was 2.1%. For the same molecule, the viability decrease in experiment [2] is -6.5%. In experiment [3], the tube area decrease is 7.3%. The GLP1 secretion stimulation in [4] was -0.4%. The inhibition of viability in [5] is -3.13%. Also, the viability decrease (inhibition) in experiment [6] was -10.2%; in experiment [7], -8.5%. The inhibition in experiment [8] is 14.4%.
With `Cn1cnc2c1c(=O)[nH]c(=O)n2C`, the insulin secretion stimulation in experiment [1] is 2.3%. In [2], the viability decrease is 5%. For the same molecule, the tube area decrease in experiment [3] is 15.1%. Also, the GLP1 secretion stimulation in experiment [4] was -0.4%. In addition, in experiment [5], the inhibition of viability was 6.3%. The viability decrease (inhibition) in experiment [6] is -8.1%; in [7], -19.1%. Also, the inhibition in experiment [8] is -1.33%.
With `O=C1c2ccccc2C(=O)c2c1ccc(O)c2O`, the insulin secretion stimulation in experiment [1] is -2%. The viability decrease in experiment [2] is 45.6%. For the same molecule, the tube area decrease in experiment [3] was -9.9%. The GLP1 secretion stimulation in experiment [4] was -3.8%. The inhibition of viability in experiment [5] is 9.2%. The figures for the viability decrease (inhibition) in [6] and in experiment [7] were 112% (active) and 65.7% (active), respectively. The inhibition in experiment [8] was 1.17%.
Take `CCCCCCCCNC(C)C(O)c1ccc(SC(C)C)cc1` (configuration not stated): the insulin secretion stimulation in experiment [1] was -0.1%. In addition, the viability decrease in experiment [2] is 101% (active). Besides, the tube area decrease in experiment [3] was 45.2% (active). Also, the GLP1 secretion stimulation in experiment [4] is 38.4% (active). The inhibition of viability in experiment [5] is 102% (active). In addition, the viability decrease (inhibition) in experiment [6] was 142% (active); in experiment [7] it was 103% (active). In addition, in experiment [8], the inhibition is 12%.
In the case of `C[C@H]1c2cccc(O)c2C(O)=C2C(=O)[C@]3(O)C(O)=C(C(N)=O)C(=O)[C@@H](N(C)C)[C@@H]3[C@@H](O)[C@@H]21`, the insulin secretion stimulation in experiment [1] was -0.5%. Besides, the viability decrease in experiment [2] was 92.4% (active). Moreover, the tube area decrease in experiment [3] was -4.2%. For the same molecule, the GLP1 secretion stimulation in experiment [4] is 2.6%. Moreover, the inhibition of viability in [5] was 68.1% (active). The results for the viability decrease (inhibition) in experiment [6] and in [7] were 61.1% (active) and 90.9% (active), respectively. Besides, the inhibition in [8] was 9.31%.
As to `CCCCc1ccc2nc(NC(=O)OC)[nH]c2c1`, the insulin secretion stimulation in [1] is -1.7%. In experiment [2], the viability decrease is 91.7% (active). The tube area decrease in experiment [3] was 108% (active). The GLP1 secretion stimulation in experiment [4] was -5.4%. Besides, in experiment [5], the inhibition of viability was 67.5% (active). The viability decrease (inhibition) in experiment [6] was 33.8%; in [7], 50.6% (active). Moreover, the outcome in experiment [9] and in experiment [10] was inactive.
On to `Cc1nc(N)nc(N)c1-c1ccc(Cl)c(Cl)c1`, for which the insulin secretion stimulation in experiment [1] was 1.95%. Besides, in [2], the viability decrease is 101% (active). Also, in experiment [3], the tube area decrease is -11.8%. In addition, the GLP1 secretion stimulation in experiment [4] was 2.8%. Also, in [5], the inhibition of viability is 95.5% (active). For the same molecule, the viability decrease (inhibition) was 131% (active) in experiment [6] and 68.5% (active) in experiment [7]. Moreover, the outcome in experiment [9] and in experiment [10] was inactive.
For the molecule `Nc1c2c(nc3ccccc13)CCCC2O` (configuration not stated), the insulin secretion stimulation in [1] was 11.8%. Also, the viability decrease in experiment [2] was 5.9%. In addition, in experiment [3], the tube area decrease is 16.1%. Moreover, the GLP1 secretion stimulation in experiment [4] was 8.3%. The inhibition of viability in experiment [5] was 3.6%. Moreover, the values for the viability decrease (inhibition) in [6] and in experiment [7] were 26.9% and -22.2%, respectively. In addition, in experiment [8], the inhibition is 7.08%.
